Measurements published in PubChem BioAssay AID1159580 (chemical genetic matrix, 2015).
About 2,000 (36%) of roughly 5,500 compounds were called active. Inconclusive results (about 18%) are left out. Cut-off read from the data, not from the text of the source: active = normalized growth mostly below about 0.91 (no sharp cut-off); inconclusive = no clear call, values can overlap the other calls; inactive = mostly above about 0.92. This is one part of the list.

Test: chemical genetic growth profiling, strain panel (AID 1159580);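 note: tested at 20 µM; growth read once vehicle control cultures reached saturation at 30 °C; 1 = growth at the plate median or of vehicle wells; lower values mean less growth of the strain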
Conditions: S. cerevisiae deletion strains, growth OD

Measured: normalized growth

O=C(O)CN(CC(=O)O)Cc1cc2c(-c3ccccc3C(=O)O)c3cc(CN(CC(=O)O)CC(=O)O)c(=O)cc-3oc2cc1O
inactive: locus YAL013W, strain DEP1, stronger effect = lower value 1 | locus YAL021C, strain ccr4, stronger effect = lower value 0.934 | locus YAL030W, strain snc1, stronger effect = lower value 0.962 | locus YBL061C, strain skt5, stronger effect = lower value 0.965 | locus YBR009C, strain hhf1, stronger effect = lower value 0.931 | locus YBR021W, strain FUR4, stronger effect = lower value 0.981 | locus YBR023C, strain chs3, stronger effect = lower value 0.981 | locus YBR171W, strain sec66, stronger effect = lower value 0.965 | locus YBR229C, strain ROT2, stronger effect = lower value 1.01 | locus YBR231C, strain swc5, stronger effect = lower value 0.943 | locus YBR279W, strain paf1, stronger effect = lower value 0.967 | locus YCL011C, strain gbp2, stronger effect = lower value 0.962 | locus YCL016C, strain dcc1, stronger effect = lower value 0.976 | locus YCL029C, strain bik1, stronger effect = lower value 1.02 | locus YCL061C, strain MRC1, stronger effect = lower value 0.937 | locus YCL069W, strain vba3, stronger effect = lower value 0.975 | locus YCR088W, strain abp1, stronger effect = lower value 0.995 | locus YDL005C, strain med2, stronger effect = lower value 0.982 | locus YDL035C, strain GPR1, stronger effect = lower value 0.997 | locus YDL040C, strain nat1, stronger effect = lower value 0.964 | locus YDL074C, strain BRE1, stronger effect = lower value 0.991 | locus YDL101C, strain DUN1, stronger effect = lower value 1.01 | locus YDL134C, strain PPH21, stronger effect = lower value 1.01 | locus YDL185W, strain tfp1, stronger effect = lower value 0.986 | locus YDL192W, strain arf1, stronger effect = lower value 1.02 | locus YDR001C, strain nth1, stronger effect = lower value 0.965 | locus YDR069C, strain doa4, stronger effect = lower value 0.951 | locus YDR101C, strain arx1, stronger effect = lower value 1.01 | locus YDR150W, strain NUM1, stronger effect = lower value 1.02 | locus YDR159W, strain sac3, stronger effect = lower value 0.96 | locus YDR162C, strain NBP2, stronger effect = lower value 0.984 | locus YDR195W, strain ref2 1.04 | locus YDR297W, strain sur2, stronger effect = lower value 0.951 | locus YDR318W, strain mcm21, stronger effect = lower value 1.02 | locus YDR334W, strain swr1, stronger effect = lower value 0.955 | locus YDR335W, strain msn5, stronger effect = lower value 0.932 | locus YDR388W, stronger effect = lower value 1.02 | locus YDR392W, strain spt3, stronger effect = lower value 0.914 | locus YDR502C, strain sam2, stronger effect = lower value 1.02 | locus YEL003W, strain gim4, stronger effect = lower value 0.948 | locus YEL037C, strain rad23, stronger effect = lower value 0.971 | locus YEL061C, strain CIN8 (second series), stronger effect = lower value 0.963 | locus YEL061C, strain CIN8, stronger effect = lower value 1 | locus YER016W, strain bim1, stronger effect = lower value 0.986 | locus YER110C, stronger effect = lower value 1.03 | locus YER111C, strain swi4, stronger effect = lower value 0.934 | locus YER155C, strain BEM2 (second series), stronger effect = lower value 1 | locus YER155C, strain BEM2, stronger effect = lower value 1 | locus YER167W, strain BCK2, stronger effect = lower value 1.02 | locus YFR010W, strain ubp6, stronger effect = lower value 0.992 | locus YGL078C, strain dbp3, stronger effect = lower value 1.02 | locus YGL086W, strain mad1, stronger effect = lower value 1.01 | locus YGL167C, strain pmr1, stronger effect = lower value 0.967 | locus YGL173C, strain kem1, stronger effect = lower value 0.939 | locus YGL227W, strain vid30, stronger effect = lower value 0.977 | locus YGL240W, strain doc1, stronger effect = lower value 0.977 | locus YGL248W, strain PDE1, stronger effect = lower value 1.01 | locus YGL253W, strain hxk2, stronger effect = lower value 0.934 | locus YGR078C, strain PAC10, stronger effect = lower value 0.997 | locus YGR135W, strain pre9, stronger effect = lower value 1 | locus YGR229C, strain SMI1, stronger effect = lower value 0.976 | locus YGR252W, strain gcn5, stronger effect = lower value 1.05 | locus YHR013C, strain ard1, stronger effect = lower value 0.963 | locus YHR030C, strain SLT2, stronger effect = lower value 1 | locus YHR079C, strain IRE1 (second series), stronger effect = lower value 1.02 | locus YHR094C, strain hxt1, stronger effect = lower value 1.01 | locus YHR129C, strain ARP1, stronger effect = lower value 0.997 | locus YHR142W, strain chs7, stronger effect = lower value 0.945 | locus YHR200W, strain rpn10, stronger effect = lower value 1.02 | locus YIL066C, strain RNR3, stronger effect = lower value 0.992 | locus YIL073C, strain SPO22, stronger effect = lower value 1.08 | locus YIL125W, strain kgd1, stronger effect = lower value 1.01 | locus YIR030C, strain dcg1, stronger effect = lower value 1.02 | locus YJL092W, strain hpr5, stronger effect = lower value 0.977 | locus YJL095W, strain BCK1 (second series), stronger effect = lower value 0.961 | locus YJL095W, strain BCK1, stronger effect = lower value 0.976 | locus YJL115W, strain asf1, stronger effect = lower value 0.947 | locus YJL129C, strain trk1, stronger effect = lower value 0.911 | locus YJL134W, strain LCB3, stronger effect = lower value 1.01 | locus YJL154C, strain vps35, stronger effect = lower value 0.984 | locus YJL164C, strain tpk1, stronger effect = lower value 0.929 | locus YJL166W, strain qcr8, stronger effect = lower value 0.969 | locus YJL168C, strain set2, stronger effect = lower value 1.01 | locus YJL187C, strain SWE1 (second series), stronger effect = lower value 0.992 | locus YJL187C, strain SWE1, stronger effect = lower value 0.963
active: locus YAL026C, strain drs2, stronger effect = lower value 0.904 | locus YDR137W, strain rgp1, stronger effect = lower value 0.829 | locus YER015W, strain faa2, stronger effect = lower value 0.897 | locus YHR027C, strain rpn1, stronger effect = lower value 0.874
